FMDV inh = antivirals against foot and mouth disease virus | hit rate 1.2% among 410,000 | Potency, µM (highest dose often 57.9 µM), inactives show at the highest dose activity change, negative = inhibition, hits mostly inhibitors | AID 1159524 | FMDV antiviral cell-based qHTS; calls by dose curve; tested in HEK293T cells; note: read-out not given here; potency is the fitted concentration of half-maximal effect; nearly all actives have a fitted effect of over 45% in size
VACV Venus inh = inhibitors of vaccinia virus (Venus reporter) | AID 720580 | Potency, µM (highest dose often 36.5 µM), without a hit: at the highest dose activity change, negative = inhibition, hits mostly inhibitors | hit rate 0.46% among 330,000 | Vaccinia virus Venus reporter expression, fluorescence; calls by dose curve; tested in A549 cells; note: potency is the fitted concentration of half-maximal effect; nearly all actives have a fitted effect of over 30% in size
Vaccinia mCherry = vaccinia inhibition (mCherry reporter); Vaccinia virus mCherry reporter infection, fluorescence; hit rate 0.63% among 310,000; Potency, µM (top dose mostly 36.5 µM), without a hit: top-dose activity change, negative = inhibition, usual class: inhibitors; calls by dose curve; tested in A549 cells; note: potency is the fitted concentration of half-maximal effect; nearly all actives have a fitted effect of over 35% in size
HCV inh = inhibitors of hepatitis C virus infection; Huh7.5.1 HCVcc-Cre infection, luciferase reporter, 44 h; Potency, µM (series often up to 41.8 µM), without a hit: top-dose activity change, negative = inhibition, most hits filed as inhibitors; hit rate 3.4% among 340,000; AID 651820; note: potency is the fitted concentration of half-maximal effect
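Infectious HCV cell culture screen: compound-treated cells (1,000/well, pre-plated 4 h) are infected with HCVcc-Cre at roughly 0.5 moi and grown 44 h. Infection is quantified by luciferase signal after 15 min substrate incubation at room temperature.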
FBPA Giardia inh = inhibitors of Giardia lamblia fructose-1,6-bisphosphate aldolase; A8B2U2; purified Giardia FBPA; Potency, µM (titrated, usually from 59.6 µM), for the others: top-dose activity, negative = inhibition, most hits filed as inhibitors; hit rate 0.71% among 290,000; note: potency is the fitted concentration of half-maximal effect; nearly all actives have a fitted effect of over 55% in size
Target sequence (A8B2U2 whole entry, looked up): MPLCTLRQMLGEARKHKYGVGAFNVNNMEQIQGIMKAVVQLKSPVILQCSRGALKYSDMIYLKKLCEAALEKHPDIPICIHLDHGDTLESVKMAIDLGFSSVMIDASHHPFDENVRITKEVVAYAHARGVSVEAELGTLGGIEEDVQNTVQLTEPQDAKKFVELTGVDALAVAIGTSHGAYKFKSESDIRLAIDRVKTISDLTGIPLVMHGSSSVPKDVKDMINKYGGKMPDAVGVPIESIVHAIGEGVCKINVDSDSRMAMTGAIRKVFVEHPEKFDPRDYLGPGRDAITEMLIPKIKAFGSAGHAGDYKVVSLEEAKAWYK
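Giardia FBPA (40 nM reagent) was preincubated 10 min at RT with compound (up to 57.5 uM final), then substrate plus GAPDH/TPI/NAD/arsenate coupling system with diaphorase/resazurin was added; resorufin fluorescence (525/598 nm) was read after 20 min.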
HCMV inh = human cytomegalovirus inhibition | HFF cells, HCMV-luciferase reporter, 72 h; active compounds read low | activity change, negative = inhibition, % at 57.5 µM | hit rate 4.5% among 410,000 | AID 1259415; in the data active = activity change below about -60%; inconclusive = no clear call, values can overlap the other calls; inactive = above about -39%
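Screen run at 2 compound doses on HFFs infected with reporter HCMV, MOI 1 PFU/cell. Luciferase activity from cell lysates at 72 h post infection gave inhibition relative to buffer-only and Salinomycin wells.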
Numbers without * were called inactive; i = inactive; ? = inconclusive; nt = not tested or not shown; [ ] = dose if it differs, or a comment. An excerpt weighted towards active compounds, which were near 7.5% of everything screened. Unless noted, calls come from the whole dose curve; as a rule, active = well fitted curve in the direction sought with a large enough effect; inconclusive = small, poorly fitted or top-dose-only effect, or another doubt; inactive = no such curve, though single readings can be large; an effect the other way counts as inactive or inconclusive. % is set by controls: 0 for no effect and ±100 for the full control effect.

SMILES	FMDV inh	VACV Venus inh	Vaccinia mCherry	HCV inh	FBPA Giardia inh	HCMV inh
Oc1ccccc1N1CCN(c2ncnc3scc(-c4ccc(F)cc4)c23)CC1	-9.7%	-16.3%	?	11.2µM*	-2.0%	-81.4*
O=c1cc(-c2ccccc2Cl)oc2ccc([N+](=O)[O-])c(O)c12	-9.4%	-22.9%	?	19.4%	18.7%[89.2 µM]	14.1
Cc1ccc(NC(=S)/C(=C(\[O-])c2ccc(F)cc2)[n+]2ccccc2)cc1	34.6%	8.5%	0.1%	-11.2%	-13.0%	-72.9*
CCC1CN(C(=O)Nc2cc(Cl)ccc2C(=O)OC)c2ccccc2S1 (centres undefined)	-19.6%	-4.5%	-11.0%	nt	nt	16.5
CC(=NNC(=S)N1CCC1)c1ccccn1	10.7%	?	?	1.26µM*	nt	-101.1*
CN1CCC(CC(C(=O)N2CCCC2)(c2ccccc2)c2ccccc2)C1 (centres undefined)	13.1%	-6.2%	-4.5%	-12.6%	nt	18.2
Cc1cc2c(cc1C)-c1c(ssc1=Nc1ccc(S(N)(=O)=O)cc1)C(C)(C)N2	-10.3%	?	-16.8%	12.6µM*	-7.3%	117.1
COC(=O)c1ccc(C(NC(=O)OCc2ccccc2)/C(=C/[C@@H](C)C(=O)NCc2ccc(-c3ccccc3)cc2)c2cccnc2)cc1 (some centres undefined)	nt	nt	nt	nt	-0.6%	nt
Cc1cccc(NC(=O)/C=C/c2ccc([N+](=O)[O-])s2)c1	0.0%	-2.9%	-21.7%	11.2µM*	0.6%	-97.7*
CCN(CC(=O)Nc1c(F)cccc1F)C(=O)c1ccc(S(=O)(=O)NCc2ccco2)cc1	-13.9%	-16.3%	-0.9%	1.9%	nt	-28.8
CC(C)N1CCc2c(sc(NC(=O)CCS(=O)(=O)c3ccccc3)c2C(N)=O)C1	12.1%	nt	nt	-10.7%	-24.8%	-110.8*
CC(C)(C)c1ccc(C(=O)CCCSC2=C(C#N)C(c3ccco3)C3=C(CCCC3=O)N2)cc1 (centres undefined)	-3.3%	nt	nt	6.31µM*	-10.5%	?
Cc1c(C(=O)OCCOC(C)C)[nH]c2c1C(=O)CC(c1ccco1)C2 (centres undefined)	0.0%	-28.5%	?	?	-10.3%	nt
Cc1ccc(C2Nc3cc(C)c(C)cc3-n3c(-c4ccccc4)c4c(=O)n(C)c(=O)n(C)c4c32)o1 (centres undefined)	-17.0%	-13.0%	-18.6%	nt	nt	-1.0
COC(=O)C1(CC(C)C)C=C2C(=C(c3ccccc3)C(=O)C2C)CN1 (centres undefined)	nt	nt	nt	nt	-14.6%	nt
COc1cc(OC)cc(C(=O)NC(=S)Nc2cc3oc4ccccc4c3cc2OC)c1	-17.4%	nt	nt	1.78µM*	0.9%	-30.4
CCN(C[C@H]1N[C@@](C)(C(=O)OC)[C@H]2C(=O)N(C)C(=O)[C@@H]12)S(=O)(=O)c1ccc(OC)cc1	-23.8%	-3.9%	-5.3%	-20.5%	nt	13.9
CCOC(=O)C(=Cc1ccc(Br)cc1)C(=O)OCC	22.4µM*	14.1µM*	?	?	-15.1%	-100.4*
CCOC(=O)C(CCc1ccccc1)NC(C)C(=O)N1Cc2ccccc2CC1C(=O)O (centres undefined)	nt	nt	nt	nt	-0.1%	nt
COc1ccccc1-c1cc2c(Nc3ccc(NC(C)=O)cc3)nccc2[nH]1	nt	nt	nt	nt	nt	-4.6
CCN(CC)S(=O)(=O)c1ccc2oc(SCC(=O)Nc3cc(C)on3)nc2c1	-2.6%	?	10µM*	6.31µM*	nt	?
CC1=C(C(=O)Nc2ccc(C)cc2C)C(c2ccc(C(=O)O)cc2)n2nc(SCc3ccccc3)nc2N1 (centres undefined)	8.6%	-1.5%	-0.3%	nt	nt	-6.4
COc1cccc(C(=O)C2CCCN(Cc3cnn(C(C)C)c3)C2)c1 (centres undefined)	-13.8%	2.6%	-4.0%	1.1%	0.3%	17.7
CCN1CCc2c(sc(NC(=O)c3ccc(S(=O)(=O)N(CC)c4ccccc4)cc3)c2C(N)=O)C1	25.1µM*	11.2µM*	?	?	nt	-31.7

Screens deposited in PubChem BioAssay by National Center for Advancing Translational Sciences (NCATS).
